FPRL1 ligand: binds the human formylpeptide receptor-like-1 FPRL1 | FPRL1-expressing cells, fluorescent ligand binding inhibition, flow cytometry | inhibition, % (no concentration beside the values) | hit rate 0.3% among 24,000 | AID 441;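 further: 0% = buffer alone and 100% = receptor blocker peptide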
LNCaP diff act: activators of LNCaP prostate cell differentiation | hit rate 0.56% among 24,000 | side scatter shift, % at 10 µM | flow cytometry side scatter, 4 d;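 active means side scatter shift above 30%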;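 further: androgen-responsive LNCaP prostate cancer cells in charcoal-stripped serum medium; percent of cells past a gate set so DMSO wells show 10% shift; higher shift means more granular cells and more differentiation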
FPR binder: human FPR ligand, with FPRL1 counter-screen. P21462. FPR-expressing cells, fluorescent ligand binding, flow cytometry. inhibition, % (test concentration not listed). hit rate 0.74% among 24,000;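 further: 0% = buffer wells and 100% = receptor blocker peptide wells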
VLA-4 antagonist: inhibition of LDV-FITC ligand binding to human VLA-4 integrin. inhibition, % at 10 µM (by protocol). P13612. Jurkat cells, LDV-FITC binding with Mn2+, flow cytometry; 100% = Mn2+-driven binding gain fully reversed. hit rate 0.2% among 24,000;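 active means inhibition above 50%; inconclusive means compound itself fluorescent, judged against control cell fluorescence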;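 further: 0% = Mn2+ stimulated cells lacking compound and 100% = ligand binding without Mn2+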
Target sequence (P13612 whole entry, looked up): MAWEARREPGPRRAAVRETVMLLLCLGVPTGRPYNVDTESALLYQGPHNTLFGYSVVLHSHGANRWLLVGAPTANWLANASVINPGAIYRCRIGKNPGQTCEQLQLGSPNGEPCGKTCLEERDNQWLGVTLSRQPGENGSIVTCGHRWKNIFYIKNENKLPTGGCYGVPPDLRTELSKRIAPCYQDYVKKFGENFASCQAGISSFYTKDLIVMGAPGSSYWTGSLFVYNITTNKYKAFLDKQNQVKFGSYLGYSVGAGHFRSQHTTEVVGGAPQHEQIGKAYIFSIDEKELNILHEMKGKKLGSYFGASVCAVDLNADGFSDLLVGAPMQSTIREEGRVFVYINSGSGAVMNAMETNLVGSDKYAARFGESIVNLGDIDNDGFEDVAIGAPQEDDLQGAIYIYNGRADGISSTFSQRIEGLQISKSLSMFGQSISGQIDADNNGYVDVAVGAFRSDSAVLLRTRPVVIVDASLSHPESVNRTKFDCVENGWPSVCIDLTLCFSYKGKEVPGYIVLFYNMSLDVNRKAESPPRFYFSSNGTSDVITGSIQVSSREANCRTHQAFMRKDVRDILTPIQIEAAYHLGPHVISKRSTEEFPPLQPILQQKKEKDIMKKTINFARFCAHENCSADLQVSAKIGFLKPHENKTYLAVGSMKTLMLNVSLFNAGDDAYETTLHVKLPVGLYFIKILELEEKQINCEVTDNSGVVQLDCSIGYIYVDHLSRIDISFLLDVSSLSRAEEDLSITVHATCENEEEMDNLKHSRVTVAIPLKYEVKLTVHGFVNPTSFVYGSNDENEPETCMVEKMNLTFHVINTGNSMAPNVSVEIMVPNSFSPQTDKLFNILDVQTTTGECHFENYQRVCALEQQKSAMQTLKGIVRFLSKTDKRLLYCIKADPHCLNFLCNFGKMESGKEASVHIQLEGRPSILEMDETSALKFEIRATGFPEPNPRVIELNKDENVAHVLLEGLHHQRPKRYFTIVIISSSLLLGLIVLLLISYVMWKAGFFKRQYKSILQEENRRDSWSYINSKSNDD
VLA-4 allo ag: allosterically activates the human VLA-4 integrin; 24,000 tested, under 10 active; activation, % at 10 µM (by protocol); P13612; Jurkat cells, LDV-FITC binding, flow cytometry;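 active means fluorescent ligand binding to cells raised by more than 40% of the manganese-induced maximum; inconclusive means compound's own fluorescence above 85% of the ligand control signal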;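 further: 0% = ligand binding without compound and 100% = manganese-stimulated maximal binding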
Autofluor Jurkat: counter-screen for VLA-4 integrin: compound autofluorescence in Jurkat cells | flow cytometry; active compounds read high; 1 = vehicle-only cell background | fluorescence ratio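 (tested at 10 µM compound in the well)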 | hit rate 0.61% among 24,000 | AID 576;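 active means fluorescence ratio above 2.44, which is 1 plus 3 SD of all ratios; inconclusive means signal too bright to measure linearly, ratio around 10 or more; inactive means fluorescence ratio below 2.44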;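 further: green fluorescence of cells measured with 488 nm excitation and 530 nm emission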
The depositor's hits bear a star; u = inconclusive; x = no result shown. Sampled rows, rich in hits. Any-hit rate of the full collection: about 1.9%. Unless noted, no stated cut-off is given here; in the data, active means inhibition above about 30%; inconclusive means no clear call, values can overlap the other calls; inactive means below that.

SMILES	FPRL1 ligand	LNCaP diff act	FPR binder	VLA-4 antagonist	VLA-4 allo ag	Autofluor Jurkat
COc1ccc2nc(Nc3nc(C)c(C(C)=O)s3)sc2c1	58.8*	7.0	5.5	63.0*	-12.0	1.16
COc1ccc(-c2cc(C#N)nc(N3CCN(c4ccccc4)CC3)n2)cc1	0.9	x	-2.8	x	x	x
O=C(NCC12CC3CC(CC(C3)C1)C2)c1cc2n(n1)C(C(F)(F)F)CC(c1ccco1)N2 (configuration not stated)	-12.5	1.0	6.8	u	u	3.52*
CCc1ccc(NC(=O)N(C2CCC(C)CC2)C2CCN(C(C)=O)CC2)cc1 (configuration not stated)	-22.8	14.0	-0.9	-35.0	15.0	1
CC(C)c1ccc(NC(=O)C(c2ccc3c(c2)OCO3)N2CCC3(CC2)OCCO3)cc1 (configuration not stated)	-8.0	7.0	10.1	54.0*	-4.0	1.09
CCCNC(=O)Cn1cnc2sc(C(=O)NCCN(CC)CC)c(C)c2c1=O	-1.6	6.0	-1.8	-1.0	2.0	1.02
Cc1ccc(CNc2nc3ccccc3n3nnnc23)cc1	4.2	35.0*	-23.6	u	u	u
COc1cc2c(cc1OC)C(C)N(C(=O)c1cc3n(n1)C(C(F)(F)F)CC(c1ccco1)N3)CC2 (configuration not stated)	-4.6	2.0	-5.5	12.0	-14.0	1.01
CC1(C)S[C@@H]2[C@H](NC(=O)Cc3ccccc3)C(=O)N2[C@H]1C(=O)O	7.8	4.0	48.4*	-13.5	1.0	1.02
CN1CCN(CCCNC(=O)c2cc3c(-c4ccc(Cl)cc4)nn(C)c3s2)CC1	2.5	57.0*	0.4	u	u	1.25
O=C(NC1CCCC1)C1CC1c1ccccc1 (configuration not stated)	45.8*	5.0	25.6	-4.5	-3.5	1.06
CC1CCN(C(=O)CSc2ccc3nnc(-c4ccc(F)cc4)n3n2)CC1	0.7	9.0	2.6	u	u	1.22
CC(=O)C1=C(O)C=C(c2ccco2)CC1c1ccco1 (configuration not stated)	2.6	11.0	0.6	11.0	-4.0	1.12
O=C(CCCn1c(=O)[nH]c2ccccc2c1=O)NC1CCCCCC1	1.4	4.0	1.7	-5.0	2.0	1.03
Cn1nc(-c2ccc(Cl)cc2)c2cc(C(=O)NCC3CCCO3)sc21 (configuration not stated)	-5.0	10.0	-0.7	u	u	1.12
Nc1nc(SCC(=O)N2CCCc3ccccc32)n(-c2ccccc2)n1	-0.7	5.0	2.8	2.0	2.0	1.01
c1ccc2c(-c3nc(C4CCCCC4)no3)cc(-c3ccncc3)nc2c1	-4.2	7.0	-8.1	-7.3	7.3	1.08
CCOC(=O)CSc1nc2ccc(N3CCOCC3)cc2c(=O)n1Cc1ccc2c(c1)OCO2	-0.8	3.0	7.9	13.0	-4.0	1.17
COc1ccc(NC(=O)C(c2ccc(C)cc2)N(C)C(=O)c2cnccn2)cc1 (configuration not stated)	38.3*	6.0	18.4	-13.3	0.9	1.01
O=c1cc(N2CCN(c3ccc(F)cc3)CC2)[nH]c(=O)n1C1CCCCC1	-4.7	34.0*	2.8	30.0	-4.0	0.87
Cc1ccc(NC(=O)N2CCCN(Cc3ccc(F)cc3)C2)cc1C	18.5	39.0*	5.6	-1.0	1.0	1.07
CCOC(=O)c1cc2c(=O)n3ccccc3nc2n(CCCOC)c1=NC(=O)c1cccnc1	-0.6	x	-2.2	10.0	0.0	1.11
CCOc1cc2[nH]c(=O)n(CCCCC(=O)NC3CCCCCC3)c(=O)c2cc1OCC	8.5	9.0	0.5	66.5*	-10.5	0.95
CC1(C(=O)NC2CCCC2)CCC(=O)N1Cc1ccccc1 (configuration not stated)	1.6	6.0	-3.6	9.0	4.0	1.17
CCn1c(N)c(C(=O)NCc2ccco2)sc1=S	6.4	9.0	-2.7	0.0	4.0	1
SMILES	FPRL1 ligand	LNCaP diff act	FPR binder	VLA-4 antagonist	VLA-4 allo ag	Autofluor Jurkat
C[C@H](CS)C(=O)N1CCC[C@H]1C(=O)O	4.2	3.0	-2.9	-5.5	1.0	0.97
CCOC(=O)N1CCC(Nc2nc3ccccc3n3nnnc23)CC1	-3.7	9.0	-12.4	u	u	7.98*
Cc1cc(NC(=O)Nc2cc(C)nn2-c2ccccc2)n(-c2ccccc2)n1	-1.1	2.0	10.1	4.0	-8.0	1.05
C/C(=N\n1nnnc1Nc1ccccc1)c1ccc(N)cc1	-2.5	6.0	-4.0	3.0	-2.0	1.02
Cc1ccc(OC(=O)c2cccc(C(=O)Oc3ccc(C)cn3)n2)nc1	-1.6	10.0	-1.7	-2.0	-6.0	1
Cc1nc2ccc(F)cc2cc1C(=O)NCC1CCCO1 (configuration not stated)	-4.5	8.0	-4.3	u	u	3.42*
Cc1cc(NC(=O)c2noc3c2CCc2ccccc2-3)n(-c2ccccc2)n1	13.1	35.0*	1.5	7.0	7.0	1.03
Cn1c(N)c(C(=O)NCc2ccccc2)sc1=S	-13.4	3.0	-11.1	u	u	4.06*
CCOC(=O)c1sc2nc(SCC#N)n(CCCN3CCCC3=O)c(=O)c2c1C	-3.2	5.0	1.5	u	u	1.15
COc1ccc(-c2cc(-c3ccc(F)cc3)nc(N3CCN(C)CC3)n2)cc1	-1.5	48.0*	-0.2	0.0	3.0	0.96
CCOc1cc2[nH]c(=O)n(CC3CCC(C(=O)NCCC(C)C)CC3)c(=O)c2cc1OCC (configuration not stated)	-3.7	16.0	-0.5	60.0*	-26.0	1.05
CC1CCN(c2nc(-c3ccccc3)c(C#N)c(=O)[nH]2)CC1	0.6	4.0	34.8*	-14.0	-5.0	1.22
CCN(CC)CCCNC(=O)c1cc2c(-c3ccc(Cl)cc3)nn(C)c2s1	-3.8	52.0*	-0.8	u	u	1.31
c1ccc(-c2nc3c4ccccc4nc(N4CCN(c5ccccn5)CC4)n3n2)cc1	-0.8	1.0	-7.9	-53.0	-7.0	1.06
CCOC(=O)c1cc2c(=O)n3ccccc3nc2n(Cc2ccco2)c1=NC(=O)c1cccnc1	0.3	4.0	-5.8	u	u	4.34*
CCN(CC)CCCNC(=O)c1cc(-c2ccc(Cl)c(Cl)c2)on1	-0.4	48.0*	-5.3	6.0	3.0	1.05
Nc1nc(C2CC2)c(Sc2sc(N)nc2C2CC2)s1	-5.0	6.0	1.0	-1.0	1.0	1.08
CCN1C=C(Cc2cccs2)C2=C(C1)C(c1cccs1)C(C#N)=C(N)O2 (configuration not stated)	-6.9	x	6.4	u	u	3.08*
CCOC(=O)c1cc2c(=O)n3cccc(C)c3nc2n(Cc2ccco2)c1=NC(=O)c1cccnc1	-6.7	9.0	0.2	u	u	5.54*
COc1ccc(-c2cc(C(F)(F)F)nc(N3CCN(Cc4ccccc4)CC3)n2)cc1OC	74.9*	4.0	7.7	-3.0	-4.0	1.11

Compound activity from PubChem.
